In all, about 310,000 compounds went through this assay and about 2,200 (0.71%) showed an effect of 50% or more. The effect is printed as a negative number. This excerpt belongs to a sample that is enriched for strong results.
These compounds were tested against human ether-à-go-go-related gene (hERG) potassium channel (human, UniProt Q12809) (assay: primary screen, population patch clamp on CHO cells stably expressing hERG; higher = less effect of the substance).
Sequence of human ether-à-go-go-related gene (hERG) potassium channel (Q12809 whole entry, looked up): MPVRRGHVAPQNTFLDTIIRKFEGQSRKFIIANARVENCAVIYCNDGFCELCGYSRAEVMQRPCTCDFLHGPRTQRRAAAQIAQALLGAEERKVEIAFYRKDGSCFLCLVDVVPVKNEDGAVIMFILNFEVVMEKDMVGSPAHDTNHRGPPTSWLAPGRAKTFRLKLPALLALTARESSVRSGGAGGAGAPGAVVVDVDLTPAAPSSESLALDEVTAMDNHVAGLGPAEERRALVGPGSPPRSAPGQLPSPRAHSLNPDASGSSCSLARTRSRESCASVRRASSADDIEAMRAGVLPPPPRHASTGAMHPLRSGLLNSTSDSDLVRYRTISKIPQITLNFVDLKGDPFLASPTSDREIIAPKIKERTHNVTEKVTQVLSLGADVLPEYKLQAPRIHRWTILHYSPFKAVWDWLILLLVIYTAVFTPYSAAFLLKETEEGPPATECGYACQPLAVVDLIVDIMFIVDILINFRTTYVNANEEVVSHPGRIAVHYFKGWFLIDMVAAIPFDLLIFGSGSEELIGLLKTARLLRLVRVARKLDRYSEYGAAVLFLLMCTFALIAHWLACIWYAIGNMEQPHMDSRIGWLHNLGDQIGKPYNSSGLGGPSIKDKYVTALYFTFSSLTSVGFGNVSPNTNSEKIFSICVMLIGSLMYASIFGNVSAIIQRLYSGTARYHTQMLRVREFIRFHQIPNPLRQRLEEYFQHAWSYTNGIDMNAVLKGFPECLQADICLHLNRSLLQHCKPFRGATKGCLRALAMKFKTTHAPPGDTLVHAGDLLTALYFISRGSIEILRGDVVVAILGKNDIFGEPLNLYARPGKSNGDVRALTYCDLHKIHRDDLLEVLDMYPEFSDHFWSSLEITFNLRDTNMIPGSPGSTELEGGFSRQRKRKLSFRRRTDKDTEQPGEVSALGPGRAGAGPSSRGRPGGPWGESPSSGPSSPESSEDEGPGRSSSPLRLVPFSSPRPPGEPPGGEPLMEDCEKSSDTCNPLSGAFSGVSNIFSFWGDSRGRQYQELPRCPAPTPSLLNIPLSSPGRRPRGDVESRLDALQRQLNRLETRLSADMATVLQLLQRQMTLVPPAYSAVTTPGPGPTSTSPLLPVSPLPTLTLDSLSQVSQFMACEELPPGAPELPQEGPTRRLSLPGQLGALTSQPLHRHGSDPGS
For `CCOCCCn1c(=NC(=O)c2cccs2)c(C#N)cc2c(=O)n3cccc(C)c3nc21`, the “hERG current change (%, negative = inhibition) at 1uM” value was -53.9%. With `O=C(Nc1nc2ccccc2n1CCN1CCCCC1)c1ccco1` the “hERG current change (%, negative = inhibition) at 1uM” value was -37.4%. In the case of `CCCCNC(=O)c1cc2c(=O)n3cccc(C)c3nc2n(CCN2CCOCC2)c1=N`, the “hERG current change (%, negative = inhibition) at 1uM” value is reported as -92.4%. `CNC(=O)NC(=O)C(C)N1CCN(C/C=C/c2ccccc2)CC1` (stereo not drawn) was tested, and the “hERG current change (%, negative = inhibition) at 1uM” value was -32.1%. `COCCCn1c(=N)c(C(=O)NCC2CCCO2)cc2c(=O)n3cccc(C)c3nc21` (stereo not drawn) was tested, and the “hERG current change (%, negative = inhibition) at 1uM” value was -74.8%. `O=C(NCCc1ccccc1)c1cnc2ccccn2c1=O` was tested, and the “hERG current change (%, negative = inhibition) at 1uM” value was 8.72%. With `O=P(C(Cl)Cl)(N1CCOCC1)N1CCOCC1` the “hERG current change (%, negative = inhibition) at 1uM” value was 17.8%. `COc1cccc(OCC(O)CN2CCc3ccccc3C2)c1.Cl` (stereo not drawn) was tested, and the “hERG current change (%, negative = inhibition) at 1uM” value was -57.6%. In the case of `CCOc1ccc(-c2nc(CN3CCCC(C(=O)N4CCOCC4)C3)c(C)o2)cc1` (stereo not drawn), the “hERG current change (%, negative = inhibition) at 1uM” value is reported as -5.79%. For `Cc1ccc2nc(SCC(=O)NC3CCCCC3)nc(=O)n2c1`, the “hERG current change (%, negative = inhibition) at 1uM” value was -4.63%. In the case of `CCn1c(SCC(=O)NCCc2ccccc2)nnc1C(C)C`, the “hERG current change (%, negative = inhibition) at 1uM” value is reported as 12%. For `Cn1c(CCN2CCCC2)nc2cc(NS(=O)(=O)c3ccc(Cl)cc3)ccc21`, the “hERG current change (%, negative = inhibition) at 1uM” value was -62%. `O=C(COc1ccc2ccccc2c1)N1CCN(C2CCN(Cc3ccccc3)CC2)CC1` was tested, and the “hERG current change (%, negative = inhibition) at 1uM” value was -69.6%. For `O=C(NC(=S)Nc1ccccc1Br)c1ccc2c(c1)OCO2`, the “hERG current change (%, negative = inhibition) at 1uM” value was -67.9%. In the case of `CCOC(=O)c1ccc(NC(=S)N(CCCN2CCN(CC)CC2)Cc2ccco2)cc1`, the “hERG current change (%, negative = inhibition) at 1uM” value is reported as -45.4%. For `CCOC(=O)C1CCN(Cc2ccc(Cl)nc2)CC1`, the “hERG current change (%, negative = inhibition) at 1uM” value was 11.6%. `CCOC(=O)N1CCC(N2CCCC(C(=O)c3cccc(OC)c3)C2)CC1` (stereo not drawn) was tested, and the “hERG current change (%, negative = inhibition) at 1uM” value was -13.2%. For `N#Cc1c2c(c(Nc3ccc(O)cc3)n3c1nc1ccccc13)CCC2`, the “hERG current change (%, negative = inhibition) at 1uM” value was 11.7%. In the case of `C=CCc1ccc(OCC(O)CN2CCN(Cc3ccc(Cl)cc3)CC2)c(OC)c1.Cl` (stereo not drawn), the “hERG current change (%, negative = inhibition) at 1uM” value is reported as -55.3%. For `CCn1c(SCC(=O)Nc2cccc(C)n2)nnc1-c1ccco1`, the “hERG current change (%, negative = inhibition) at 1uM” value was 0.773%. With `CN1CCN(C(=O)C2CCC(=O)N(Cc3cccc(C(F)(F)F)c3)C2)CC1` (stereo not drawn) the “hERG current change (%, negative = inhibition) at 1uM” value was 6.99%. For `Cc1nn2cc(-c3ccc(Cl)cc3)cnc2c1Cl`, the “hERG current change (%, negative = inhibition) at 1uM” value was 13.1%. `CCOC(=O)c1sc(=S)n(-c2cc(OC)ccc2OC)c1N` was tested, and the “hERG current change (%, negative = inhibition) at 1uM” value was 6.58%. For `Cc1ccccc1NC(=O)C1CCCN1C(=O)NC1CCCCC1` (stereo not drawn), the “hERG current change (%, negative = inhibition) at 1uM” value was 17.4%. For `O=C(NCCN1CCN(c2ccccc2)CC1)c1cccn2c(=O)c3ccccc3nc12`, the “hERG current change (%, negative = inhibition) at 1uM” value was -10.8%. With `COc1cc(C(=O)N2CCN(C/C=C/c3ccccc3)CC2)cc(OC)c1OC` the “hERG current change (%, negative = inhibition) at 1uM” value was -2.2%. In the case of `Cc1ccc(C(=O)N/C(=C/c2ccccc2F)C(=O)NCCCn2ccnc2)cc1`, the “hERG current change (%, negative = inhibition) at 1uM” value is reported as -22.5%. With `COc1ccc(/C=C/c2cc(C(F)(F)F)on2)cc1` the “hERG current change (%, negative = inhibition) at 1uM” value was 17.5%. In the case of `CN1C(=O)N(c2nnc(C(C)(C)C)s2)C(=O)C1c1ccccc1` (stereo not drawn), the “hERG current change (%, negative = inhibition) at 1uM” value is reported as 14.2%. For `CSc1ccc(/C=N/NC(=O)CN2CCN(Cc3ccccc3)CC2)cc1`, the “hERG current change (%, negative = inhibition) at 1uM” value was -60%. In the case of `Cc1ccc(S(=O)(=O)N(CC(O)CN2CCCCC2)c2cccc([N+](=O)[O-])c2)cc1` (stereo not drawn), the “hERG current change (%, negative = inhibition) at 1uM” value is reported as -73.1%. `Cn1cnnc1SCC(=O)Nc1sc2c(c1C(N)=O)CCC2` was tested, and the “hERG current change (%, negative = inhibition) at 1uM” value was 13.3%. With `Cc1cc(OCCN2CCCC2)ccc1[N+](=O)[O-].O=C(O)C(=O)O` the “hERG current change (%, negative = inhibition) at 1uM” value was 7.94%. With `CC(C)Oc1ccc(/C(O)=C2/C(=O)C(=O)N(Cc3cccnc3)C2c2ccco2)cc1` (stereo not drawn) the “hERG current change (%, negative = inhibition) at 1uM” value was 14.2%. In the case of `Cl.OCCNc1nc(N2CCN(Cc3ccccc3)CC2)nc2ccccc12`, the “hERG current change (%, negative = inhibition) at 1uM” value is reported as -28.6%. With `CCOC(=O)/C(C#N)=C/C=C1\C=Cc2ccccc2N1CC` the “hERG current change (%, negative = inhibition) at 1uM” value was 14.8%. With `O=c1c2ccccc2c(C=NCCO)c(O)n1-c1ccccc1` the “hERG current change (%, negative = inhibition) at 1uM” value was 11%. `COc1ccc(C(=O)Nc2nc3ccccc3[nH]2)cc1` was tested, and the “hERG current change (%, negative = inhibition) at 1uM” value was 20.6%. With `OCCOc1cccc(CN2CCC(CO)(CCOc3ccccc3)CC2)c1` the “hERG current change (%, negative = inhibition) at 1uM” value was -2.72%. In the case of `C=CCn1c(=N)c(C(=O)NCCCOC)cc2c(=O)n3ccccc3nc21`, the “hERG current change (%, negative = inhibition) at 1uM” value is reported as -22.3%. For `O=C(O)CCSc1nc2ccccc2n1Cc1ccccc1`, the “hERG current change (%, negative = inhibition) at 1uM” value was 13.1%. In the case of `CCn1ncc(CN2CCCC(CNC(=O)c3ccc(F)cc3)C2)c1C` (stereo not drawn), the “hERG current change (%, negative = inhibition) at 1uM” value is reported as 1.73%. For `Cn1c(SCC(=O)NC2CC2)nnc1-c1ccccc1`, the “hERG current change (%, negative = inhibition) at 1uM” value was 6.86%. In the case of `Cl.O=C(CCN1CCOCC1)Nc1ccc(Cl)cc1`, the “hERG current change (%, negative = inhibition) at 1uM” value is reported as 8.71%. With `Cc1ccc(NP(=O)(Oc2ccccc2F)Oc2ccccc2F)cc1` the “hERG current change (%, negative = inhibition) at 1uM” value was -1.69%. In the case of `Cc1cccc(S(=O)(=O)Nc2cccc3c2C(=O)c2ccccc2-3)c1`, the “hERG current change (%, negative = inhibition) at 1uM” value is reported as 3.03%. `CC(Oc1ccc(Cl)cc1)C(=O)Nc1ccccc1C(=O)N1CCOCC1` (stereo not drawn) was tested, and the “hERG current change (%, negative = inhibition) at 1uM” value was -1.27%. `S=C(c1ccc(-c2ccccc2)cc1)N1CCOCC1` was tested, and the “hERG current change (%, negative = inhibition) at 1uM” value was 7.87%. `CCOc1ccccc1NC(=O)CSc1nnc(-c2ccco2)o1` was tested, and the “hERG current change (%, negative = inhibition) at 1uM” value was 8.2%. `c1nc(Nc2ccc(N3CCOCC3)cc2)c2ccsc2n1` was tested, and the “hERG current change (%, negative = inhibition) at 1uM” value was 8.37%. `COC(=O)/C=c1/s/c(=C(\C#N)C(=O)NCc2ccco2)n(-c2ccccc2)c1=O` was tested, and the “hERG current change (%, negative = inhibition) at 1uM” value was 14.8%. In the case of `CCN1C(=S)SC(=O)C1=C1C=C(C)N(Cc2ccco2)C(C)=C1`, the “hERG current change (%, negative = inhibition) at 1uM” value is reported as 1.56%. `C[n+]1c2n(c3ccccc31)N=C(c1cc(C(C)(C)C)c(O)c(C(C)(C)C)c1)CS2.[Br-]` was tested, and the “hERG current change (%, negative = inhibition) at 1uM” value was -63.5%. In the case of `CC(C)c1ccc(NC(=O)c2ccc(NC3=NC4CS(=O)(=O)CC4S3)cc2)cc1` (stereo not drawn), the “hERG current change (%, negative = inhibition) at 1uM” value is reported as -0.0656%. For `O=C(NC1CCCN(Cc2ccc(Cl)cc2)C1)c1c(F)cccc1F` (stereo not drawn), the “hERG current change (%, negative = inhibition) at 1uM” value was 17.1%. `CC(C)(C)c1ccc(COn2ccnc2)cc1` was tested, and the “hERG current change (%, negative = inhibition) at 1uM” value was 21%. `COc1ccc(-n2cc(-c3ccc(OC(F)F)cc3)[n+]3c2CCCCC3)cc1.[Br-]` was tested, and the “hERG current change (%, negative = inhibition) at 1uM” value was -52.9%.
